Screening results deposited in PubChem BioAssay by National Center for Advancing Translational Sciences (NCATS).
In the library only some 15% were active in any assay of this set; here they are far more common.
ELG1 DNA repair – ELG1-dependent DNA repair inhibition; 330,000 compounds, 2.3% hits; HEK293T ELG1-luciferase reporter, luminescence, 16 h; DNA damage induced by 5-fluorouridine; AID 504467; Potency, µM (doses to about 46.1 µM), inactives show top-dose activity change, negative = inhibition, hits mostly inhibitors; also: nearly all actives have a fitted effect of over 55% in size
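Quantitative HTS, concentration-response format. 2,000 cells/well co-treated with 5-fluorouridine and compound, 16 hr in 5% CO2 at 37 °C; ONE-Glo luminescence read after 30 min.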
Gal4-VP16 FLuc – counter-screen for ROR gamma inhibitors: Gal4-VP16 reporter. Drosophila S2 Gal4-VP16 UAS-luciferase, luminescence, 20 h. Potency, µM (titrated, usually from 53.6 µM), without a hit: top-dose activity, negative = inhibition, most hits filed as inhibitors. 310,000 compounds, 3.5% hits. AID 2546;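 also: Gal4-VP16 expression switched on by copper sulfate through the metallothionein promoter; nearly all actives have a fitted effect of over 50% in size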
TDP1 cell noCPT – qHTS for Inhibitors of human tyrosyl-DNA phosphodiesterase 1 (TDP1): qHTS in cells in absence of CPT. DT40 Tdp1-/- hTDP1 cells, no CPT, ATP luminescence, 48 h. Potency, µM (series often up to 46.2 µM), inactives show at the highest dose activity change, negative = growth inhibition, usual class: inhibitors. 420,000 compounds, 15% hits; also: nearly all actives have a fitted effect of over 55% in size
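Chicken DT40 Tdp1-/- cells stably complemented with human TDP1 were seeded at 400 cells/well with DMSO in place of 20 nM camptothecin. After compound pinning, cells grew at least 48 hr at 37 °C; viability read by CellTiter-Glo luminescence.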
ALOX12 inh – inhibitors of human 12S-lipoxygenase ALOX12. P18054. purified 12hLO, xylenol orange hydroperoxide absorbance. Potency, µM (doses to about 108 µM), for the others: top-dose activity change, negative = inhibition, actives largely listed as inhibitors. 580,000 compounds, 1.1% hits. AID 1671190
Target sequence (P18054 whole entry, looked up): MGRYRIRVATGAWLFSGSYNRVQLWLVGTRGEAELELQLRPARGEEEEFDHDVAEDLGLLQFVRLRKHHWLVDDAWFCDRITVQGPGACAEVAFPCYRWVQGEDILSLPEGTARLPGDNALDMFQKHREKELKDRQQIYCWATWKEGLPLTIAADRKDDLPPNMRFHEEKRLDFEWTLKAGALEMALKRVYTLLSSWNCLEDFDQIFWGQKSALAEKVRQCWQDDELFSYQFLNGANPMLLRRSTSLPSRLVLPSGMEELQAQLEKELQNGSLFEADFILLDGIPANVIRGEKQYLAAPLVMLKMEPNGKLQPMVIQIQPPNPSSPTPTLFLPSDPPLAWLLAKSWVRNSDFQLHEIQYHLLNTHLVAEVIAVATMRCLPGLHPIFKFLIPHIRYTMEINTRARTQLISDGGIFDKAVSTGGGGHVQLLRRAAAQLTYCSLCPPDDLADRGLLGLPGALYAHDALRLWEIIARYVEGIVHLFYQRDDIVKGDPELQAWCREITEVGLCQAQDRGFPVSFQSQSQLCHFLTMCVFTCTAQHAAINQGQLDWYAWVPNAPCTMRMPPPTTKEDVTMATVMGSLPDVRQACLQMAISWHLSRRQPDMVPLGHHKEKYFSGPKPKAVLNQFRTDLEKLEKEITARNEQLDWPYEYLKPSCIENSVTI
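Purified human 12hLO (150 nM final) in 25 mM Hepes, 0.01% Triton X-100, pH 7.0 was preincubated 15 min at room temperature with compound. Then 40 uM arachidonic acid was added, 30 min. Hydroperoxide was read by Fe-XO absorbance ratio 573/405 nm.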
DT40 TDP1 CPT – growth inhibition of DT40 Tdp1-/-;hTDP1 cells with camptothecin (screen for TDP1 inhibitors); 420,000 compounds, 12% hits; chicken DT40 Tdp1-/-;hTDP1 cells + 20 nM CPT, ATP luminescence, 48 h; AID 686979; Potency, µM (top dose mostly 46.2 µM), for the others: at the highest dose activity change, negative = growth inhibition, actives largely listed as inhibitors; also: nearly all actives have a fitted effect of over 55% in size
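Chicken DT40 Tdp1-/- cells complemented with human TDP1, 400 cells/well, exposed to compounds plus 20 nM camptothecin for at least 48 h at 37 C; viability read as ATP content by CellTiter-Glo luminescence.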
RORgamma inh – ROR gamma (mouse) transcription inhibition; Drosophila S2 Gal4-RORgamma UAS-luciferase reporter, 20 h; Potency, µM (series often up to 53.6 µM), inactives show at the top dose activity change, negative = inhibition, usual class: inhibitors; P51450; 310,000 compounds, 5.4% hits; AID 2551; also: nearly all actives have a fitted effect of over 60% in size
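Stably transfected Drosophila Schneider cells are the test system, with ROR gamma fused to Gal4 and luciferase under UAS control; luminescence is read after 20 hr of 700 uM copper sulfate induction at ambient temperature.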
Numbers without * were called inactive; [ ] = remark or other dose. Calls follow the shape of the dose curve; as a rule, active = well fitted curve in the direction sought with a large enough effect; inconclusive = small, poorly fitted or top-dose-only effect, or another doubt; inactive = no such curve, though single readings can be large; an effect the other way counts as inactive or inconclusive. % is scaled to controls: 0 for no effect and ±100 for the full control effect; potency is read from the fitted curve at half-maximal effect.

What do the screens show for `CCc1cccc(NC(=O)C2CCCN(c3cnn(Cc4ccccc4)c(=O)c3)C2)c1` (centres undefined)?
ALOX12 inh: 40µM*

Results for Cc1cccc(OCC(=O)N/N=C\c2cn(C)c3ccccc23)c1 ?
ELG1 DNA repair: 5.8µM*; Gal4-VP16 FLuc: inconclusive; TDP1 cell noCPT: inconclusive; ALOX12 inh: -1%; DT40 TDP1 CPT: 19%; RORgamma inh: inconclusive

How did CCc1ccc(NC(=S)N2CCC(NC(=O)c3ccccc3)CC2)cc1 do in these assays?
ELG1 DNA repair: -2%; Gal4-VP16 FLuc: 0%; TDP1 cell noCPT: -19%; ALOX12 inh: -25%; DT40 TDP1 CPT: -6%; RORgamma inh: 0%

What do the screens show for `Cc1c(Cc2ccc3c(c2)OCO3)sc(NC(=O)c2ccc3ccccc3c2)c1C(N)=O`?
ELG1 DNA repair: 8%; Gal4-VP16 FLuc: 5%; TDP1 cell noCPT: inconclusive; ALOX12 inh: 19%; DT40 TDP1 CPT: inconclusive; RORgamma inh: 1%

Results for CCC(=O)NC(=S)Nc1ccc(N2CCN(C(=O)c3ccc(Cl)cc3)CC2)cc1 ?
ELG1 DNA repair: inconclusive; Gal4-VP16 FLuc: -4%; TDP1 cell noCPT: inconclusive; ALOX12 inh: -30%; DT40 TDP1 CPT: 21µM*; RORgamma inh: 37%

What do the screens show for `Fc1ccccc1C1CC(c2ccco2)=Nc2ccccc2S1` (centres undefined)?
ELG1 DNA repair: inconclusive; Gal4-VP16 FLuc: 2%; TDP1 cell noCPT: 13µM*; ALOX12 inh: -25%; DT40 TDP1 CPT: inconclusive; RORgamma inh: 5%

Results for O=C(c1ccccc1)C1CCN(C(=O)/C=C/c2ccccc2F)CC1 ?
ALOX12 inh: 50%

How did O=C(Nc1ccccc1C(F)(F)F)N1CCC2(CC1)Oc1ccccc1C(=O)N2Cc1ccccc1F do in these assays?
TDP1 cell noCPT: 16µM*; ALOX12 inh: 9%; DT40 TDP1 CPT: inconclusive

How did C#C[C@]1(OC(C)=O)CC[C@H]2[C@@H]3CCC4=C/C(=N/O)CC[C@@H]4[C@H]3CC[C@@]21CC do in these assays?
Gal4-VP16 FLuc: inconclusive; TDP1 cell noCPT: 19µM*; ALOX12 inh: -16%[22.9 µM]; DT40 TDP1 CPT: inconclusive; RORgamma inh: inconclusive

Results for Cc1cccc(C2c3[nH]c4ccccc4c3CCN2Cc2ccc(C)s2)n1 (centres undefined) ?
ELG1 DNA repair: -5%; Gal4-VP16 FLuc: 12%; TDP1 cell noCPT: -28%; ALOX12 inh: 1%; DT40 TDP1 CPT: -9%; RORgamma inh: -19%

Results for CCOc1ccc(NC(=O)CCCCn2c(=O)[nH]c3ccsc3c2=O)cc1 ?
ELG1 DNA repair: 26%; Gal4-VP16 FLuc: -8%; TDP1 cell noCPT: -17%; ALOX12 inh: 1%; DT40 TDP1 CPT: -2%; RORgamma inh: 18%

Results for O=C(C(=O)N1CCCCCC1)c1c[nH]c2ccccc12 ?
ELG1 DNA repair: 1%; Gal4-VP16 FLuc: 21%; TDP1 cell noCPT: -3%; ALOX12 inh: 21%; DT40 TDP1 CPT: -21%; RORgamma inh: 12%

How did Cc1ccc(N2CCN(C(=O)c3cnc(N4CCCCC4)c4ccccc34)CC2)c(C)c1 do in these assays?
TDP1 cell noCPT: inconclusive; ALOX12 inh: -24%; DT40 TDP1 CPT: inconclusive

Results for CC(C#N)Sc1nc(-c2cccs2)cc(C(F)(F)F)c1C#N (centres undefined) ?
ALOX12 inh: -19%

How did Cc1cc(S(=O)(=O)NC2CCCCC2)ccc1OCC(=O)N1CCOCC1 do in these assays?
ELG1 DNA repair: -20%; Gal4-VP16 FLuc: -20%; TDP1 cell noCPT: -22%; ALOX12 inh: 6%; DT40 TDP1 CPT: -28%; RORgamma inh: 13%

How did CCc1ccc(NC(=O)N2CC=C(c3c[nH]c4ccccc34)CC2)cc1 do in these assays?
TDP1 cell noCPT: 5.2µM*; ALOX12 inh: -5%; DT40 TDP1 CPT: 5.8µM*

What do the screens show for `CCOC(=O)C1=C(Cc2ccc(Cl)cc2)C(=O)c2ccccc2C1=O`?
ELG1 DNA repair: 18%; Gal4-VP16 FLuc: inconclusive; TDP1 cell noCPT: 4.6µM*; DT40 TDP1 CPT: 4.6µM*; RORgamma inh: 8.9µM*

Results for COc1ccc(C)cc1NC(=O)C1CCCN(S(=O)(=O)c2cccnc2)C1 (centres undefined) ?
ELG1 DNA repair: -1%; Gal4-VP16 FLuc: 8%; TDP1 cell noCPT: -10%; ALOX12 inh: 13%; DT40 TDP1 CPT: -22%; RORgamma inh: -2%

Results for O=C(c1ccc(Cl)cc1)N1CCC(c2n[nH]c(=O)n2-c2ccccc2)CC1 ?
ALOX12 inh: 25%

What do the screens show for `Cc1cccc(NS(=O)(=O)c2ccc(Cl)c(C(=O)Nc3ccccc3C)c2)c1`?
TDP1 cell noCPT: 15µM*; ALOX12 inh: 0%; DT40 TDP1 CPT: inconclusive

What do the screens show for `CCOC(=O)c1ccc(NC(=O)CCc2c(C)nn(-c3ccc(N4CCCCC4)nn3)c2C)cc1`?
ALOX12 inh: -8%

Results for CCOC(=O)c1cccc(Nc2nc(-c3ccccc3)no2)c1 ?
ALOX12 inh: 72%

What do the screens show for `O=C(/C=C/c1ccccc1)c1ccc(O)cc1O`?
Gal4-VP16 FLuc: inconclusive; TDP1 cell noCPT: 16µM*; DT40 TDP1 CPT: inconclusive; RORgamma inh: 2.8µM*

What do the screens show for `Cc1ccc(N/N=C/c2ccc(N3CCOCC3)cc2)cc1C`?
ELG1 DNA repair: inconclusive; Gal4-VP16 FLuc: -11%; TDP1 cell noCPT: inconclusive; ALOX12 inh: 8.9µM*; DT40 TDP1 CPT: 23µM*; RORgamma inh: inconclusive

Results for O=S(=O)(c1ccc(NC(=S)Nc2ccc(OC(F)F)cc2)cc1)N1CCOCC1 ?
ELG1 DNA repair: 1%; Gal4-VP16 FLuc: 13%; TDP1 cell noCPT: inconclusive; ALOX12 inh: inconclusive; DT40 TDP1 CPT: inconclusive; RORgamma inh: -3%

Results for CC(=O)Nc1cccc(C(=O)/C=C/c2ccc(Br)cc2)c1 ?
ELG1 DNA repair: inconclusive; Gal4-VP16 FLuc: inconclusive; TDP1 cell noCPT: 4.6µM*; ALOX12 inh: -5%; DT40 TDP1 CPT: 3.3µM*; RORgamma inh: inconclusive

Results for Cc1oc(-c2ccccc2Cl)nc1CN1CCCC1c1ccc(F)cc1 (centres undefined) ?
ELG1 DNA repair: -12%; Gal4-VP16 FLuc: -11%; TDP1 cell noCPT: -36%; ALOX12 inh: inconclusive; DT40 TDP1 CPT: inconclusive; RORgamma inh: 11µM*

How did Cc1ccc2nc(N3CCN(Cc4nnnn4C4CCCC4)CC3)c(C#N)cc2c1 do in these assays?
ELG1 DNA repair: inconclusive; Gal4-VP16 FLuc: 2%; TDP1 cell noCPT: 23µM*; ALOX12 inh: -24%; DT40 TDP1 CPT: inconclusive; RORgamma inh: 45%

What do the screens show for `C=CCNC(=S)Nc1sc2c(c1C(=O)OCC)CC(C(C)C)OC2` (centres undefined)?
ELG1 DNA repair: inconclusive; Gal4-VP16 FLuc: 4.5µM*; TDP1 cell noCPT: -18%; ALOX12 inh: inconclusive; DT40 TDP1 CPT: -27%; RORgamma inh: 5µM*

How did Cc1cc(Nc2cccc(F)c2)nc(NCc2ccccc2)n1 do in these assays?
ELG1 DNA repair: -3%; Gal4-VP16 FLuc: inconclusive; TDP1 cell noCPT: 5.8µM*; ALOX12 inh: inconclusive; DT40 TDP1 CPT: 4.1µM*; RORgamma inh: 27%
